PubChem BioAssay (NCI)
The panel holds about 83,000 compounds, 20% with a hit somewhere; the sample as a whole holds those more often.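 Method: cells in 96-well plates; compound added at one concentration; 48 h incubation; percent growth measured; values under 10 scored active.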 Values without a mark were called inactive. The source made the active and inactive calls.

These compounds were tested on HL-60(TB) leukemia (assay: NCI-60 one-dose screen, 48 h (100 = growth as untreated, 0 = no growth, -100 = all killed)). Settings: 10 µM unless noted.

SMILES	growth
CCCCC1(O)CCCCC1	99.1%
CCOC(=O)C1=C(CC(O)c2ccc(OC)cc2OC)NC(=O)NC1c1ccccc1 (stereo not given)	-33.9% (active)
CC1CCCCC[N+]12CCCC2 (stereo not given)	102%
CN(C)c1ccc(CNC(C(=O)c2ccccc2)c2ccccc2)cc1 (stereo not given)	97.1%
Cc1c(Cl)cccc1NC(=O)c1sc2nc3c(cc2c1N)CCCC3	5.57% (active)
c1ccc(-c2nc3nonc3nc2-c2ccccc2)cc1	85.3%
CC1(C)CC(O)CCCCCCOc2c(CN)cccc2NC(=O)c2nc(cnc2N)-c2ccc(cc2)S1(=O)=O (stereo not given)	-49.3% (active)
COc1cc(C2CC(c3ccc(C)cc3)=NN2C=O)ccc1Oc1nc2c(c(=O)n(C)c(=O)n2C)n1C (stereo not given)	111%
Nc1cc(C(=O)O)cc(-n2c(O)c(C=C3N=c4ccccc4=N3)sc2=S)c1	101%
O=C(/C=C/c1cccc([N+](=O)[O-])c1)c1ccc(Nc2nc(Nc3ccc(F)cc3)nc(Nc3ccc(Cl)cc3)n2)cc1	-42.1% (active)
COc1cc(NC(=O)c2cncnc2Nc2ccc3c(ccn3Cc3ccccn3)c2)cc(OC)c1	4.49% (active)
OCCNC(=S)Nc1ccc(-c2nc(N3C[C@H]4CC[C@@H](C3)O4)c3cccn3n2)cc1	38.2%
CCC(=O)OC1=CN2C(=NC(c3ccc(N)cc3)=CC2c2cc(OC)c(OC)c(OC)c2)S1 (stereo not given)	36.5%
CC(=O)CC(c1cccs1)c1c(-c2ccccc2)[nH]c2ccccc12 (stereo not given)	99.8%
c1cc[c]([Bi]([c]2ccccc2)[c]2ccccc2)cc1	96.6%
CCN(CC)CCCNc1cc(OC)c(OC)c2cccnc12	29.2%
NN1CCOC(c2ccccc2)C1 (stereo not given)	-22.4% (active)
O=C(CCN1CCCC1)Nc1ccc2c(NCCCCc3ccccc3)c3ccccc3nc2c1	-62.3% (active)
COC(=O)C1NC(=S)N(c2ccc(Cl)cc2)C1/C=C/c1ccccc1 (stereo not given)	92.8%
O=C(c1ccc(N2CCOCC2)cc1[N+](=O)[O-])N1CCOCC1	133%

SMILES	growth
O=C(O)CCCC(=O)O	99%
COc1ccc(CN2C(=O)/C(=C\c3cc(OC)c(OC)c(OC)c3)c3cc(OC)ccc32)cc1	-27.2% (active)
Cc1cccc(C(=O)N(C(C)C)C(C)C)c1	99.1%
COc1ccc2c(c1)/C(=C/c1c(-c3cc(OC)c(OC)c(OC)c3)nc3sccn13)C(=O)N2	83.4%
COc1ccc(C(=O)OC2C(OC3C(O)COC(O[C@H]4C[C@H]5[C@@H]6CC=C7C[C@@H](O)CC[C@]7(C)[C@H]6CC[C@]5(C)[C@H]4[C@H](C)C(=O)CCC(C)C)C3OC(=O)C(C)C)OCC(O)C2O)cc1 (stereo not given in full)	-17% (active)
O=C(O)CSCSCC(=O)O	98.5%
Cc1cccc2c(Nc3ccc(NS(C)(=O)=O)cc3)c3ccc([N+](=O)[O-])cc3nc12	-27.2% (active)
COc1cc(C(=O)Oc2ccccc2OC(=O)c2cc(OC)c(OC)c(OC)c2)cc(OC)c1OC	110%
COc1ccc(CSc2nc3cc(OC)c(OC)cc3c(=O)n2-c2ccc(Cl)cc2)cc1	104%
CC(C)(N)COS(=O)(=O)O	94.4%
CC(=O)N1N=C(c2ccc3c(c2)OCO3)CC1c1c(C)nn(-c2ccccc2)c1N(C)Cc1ccccc1 (stereo not given)	85.6%
O=C(CCl)Nc1ccc2c(Nc3cc(O)ccc3Cl)ncnc2c1	-53.2% (active)
COc1cc(-c2nc3ccc(C)cc3[nH]2)ccc1OCC(=O)N=Nc1c(O)[nH]c2ccccc12	-34.3% (active)
CC1CC2C3CCC4=CC(=O)CCC4(C)C3CCC2(C)C1(O)C(=O)CO (stereo not given)	75.4%
O=C(Nc1nc2ccccc2s1)Nc1ccc([N+](=O)[O-])cc1Cl	78.8%
CCC(=O)Oc1ccc2c(c1)CC[C@@H]1[C@@H]2CC[C@]2(C)C[C@H](OC(=O)CC)C[C@@H]12	30.8%
C#Cc1cccc(Nc2ncnc3cc(NC(=O)CCl)ccc23)c1	-41.3% (active)
OC(c1cc(-c2ccccc2)nc2ccc(Cl)cc12)C1CCCCN1 (stereo not given)	49.7%
COc1cc(NC(=O)CCSc2nc3ccccc3c(=O)n2Cc2ccccc2)cc(OC)c1OC	104%
CC(=O)Nc1nc2c(s1)CCc1c-2cn(S(=O)(=O)c2ccccc2)c1-c1ccccc1	71%
